Screening results: PubChem BioAssay, several laboratories
tim23-1 inh: tim23-1 yeast growth inhibition; S. cerevisiae tim23-1 growth, BacTiter-Glo luminescence, 24 h; inhibition, % at 20 µM; actives 1.3% (n = 330,000);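 active = growth inhibition of the mutant yeast at or above 50%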;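 also: temperature-sensitive mutant grown at 25 °C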
NALP1 inh: NALP1 inhibition | S. cerevisiae NALP1/ASC/caspase-1 growth, X-gal OD620, 72 h | inhibition, % at 10 µM | actives 0.61% (n = 280,000); in the data active = inhibition mostly above about 24%, no sharp cut-off; inactive = mostly below about 32%
NALP3 yeast inh: blocks the NALP3 inflammasome reconstituted in yeast; Yeast reconstituted NLRP3/ASC/caspase-1, beta-gal luminescence, 24 h; AID 2825; actives 0.39% (n = 330,000); inhibition, % at 10 µM;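 active = inhibition of 50% or more; inactive = inhibition below 50%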
tim10-1 inh: inhibits growth of tim10-1 mutant yeast. S. cerevisiae tim10-1 ts strain growth, BacTiter-Glo, 24 h. AID 463190. inhibition, % at 20 µM. actives 2.2% (n = 330,000);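 active = inhibition of at least 40%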;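 also: mutant grown at 25 °C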
TIM10 inh: growth inhibitors of TIM10 yeast strain | actives 1.4% (n = 330,000) | S. cerevisiae TIM10 strain growth, BacTiter-Glo luminescence, 24 h | inhibition, % at 10 µM;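 active = inhibition of 40% or more at the single tested concentration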;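 also: wild-type TIM10 isogenic control strain grown at permissive 25 °C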
PfHsp90 set2: growth inhibition of yeast expressing Plasmodium Hsp90. S. cerevisiae expressing PfHsp90, BacTiter-Glo ATP, 48 h; yeast lacking PDR1 and PDR3 efflux regulators. inhibition, % at 9.4 µM. actives 0.32% (n = 310,000). AID 504621;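 active = every replicate shows inhibition above about 80%, whatever the replicate mean, limit read from the data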
NALP3 confirm: NALP3 inhibition confirmation in yeast; yeast expressing human NALP3, luminescence; shares compounds with NALP3 yeast inh; AID 435006; inhibition, % at 10 µM; actives 81% (n = 1,300); in the data active = inhibition above about 48%
Casp1-ASC yeast: active in yeast caspase-1-ASC counter-screen for NALP3 inhibitors; shares compounds with NALP3 yeast inh; yeast expressing Caspase-1-ASC, luminescence counter screen; inhibition, % at 10 µM; actives 66% (n = 1,000); AID 488784
NALP3 retest: yeast NALP3 inhibition, confirmed on retest; AID 488794; actives 53% (n = 1,000); yeast expressing human NALP3, luminescence read-out; inhibition, % at 10 µM; shares compounds with NALP3 yeast inh
Numbers stand for hits; i = inactive; nt = no result given. A selection: hits, their analogues and other compounds. The true share with any hit is near 4.2%. Rule as the data show it, unless noted: active = inhibition above about 50%; inactive = the rest.

SMILES | tim23-1 inh | NALP1 inh | NALP3 yeast inh | tim10-1 inh | TIM10 inh | PfHsp90 set2 | NALP3 confirm | Casp1-ASC yeast | NALP3 retest
CCCc1nc(SCc2cccnc2)c2c(=O)n(C)c(=O)n(C)c2n1 | i | i | 53.6 | i | i | i | 66.3 | 57.5 | i
COc1ccc(C(=O)CCNc2ccc(F)cc2)cc1 | i | nt | 57.0 | i | i | i | i | nt | nt
NCCC(=O)NCCc1cnc[nH]1 | i | nt | 65.7 | i | i | i | 75.9 | 62.6 | 72.2
CC1(C)C(=O)Nc2ccccc2N1C(=O)COc1cccnc1[N+](=O)[O-] | i | i | i | i | i | i | nt | nt | nt
O=C1C2C3C=CC(C3=C3CCCCC3)C2C(=O)N1c1ccccc1 (stereo not given) | i | i | 57.7 | i | i | i | 65.0 | i | i
CCC(=O)c1cn([C@@H](CCC(OC)OC)CC(=O)OC(C)(C)C)cc1CC | i | nt | i | i | i | nt | nt | nt | nt
CCCc1cc(C(=O)Cc2ccc(F)cc2)c(O)cc1O | i | i | i | i | i | i | nt | nt | nt
CC(=O)c1cnc2nc(SCc3ccc(Cl)cc3)nn2c1C | i | i | 52.8 | i | i | i | 71.3 | 64.3 | 50.5
Cc1cccc(OCCCSc2nc3ccc(C)cc3[nH]2)c1 | i | i | 50.5 | i | i | i | 52.6 | 53.5 | i
NNc1nc(-c2ccccc2)nc2sc3c(c12)CCCC3 | i | i | i | i | i | i | nt | nt | nt
CCOC(=O)Cc1csc(NC(=O)c2cccc(Cl)c2)n1 | i | nt | 63.6 | i | i | nt | 60.4 | 68.2 | 53.9
O=C(NCCNC(=O)c1ccccn1)c1ccc(-c2ccccc2)cc1 | i | i | i | i | i | i | nt | nt | nt
Cc1cc(C)c2c(=O)n(CC(=O)N3CCC(Cc4ccccc4)CC3)sc2n1 | i | i | i | i | i | nt | nt | nt | nt
CC1(C)CC(=O)/C(=C\c2cccc([N+](=O)[O-])c2)C(C)(C)N1 | i | 67.2 | 58.7 | i | i | i | 55.1 | i | i
O=C(CCCN1C(=O)c2ccccc2C1=O)Nc1ccc(S(=O)(=O)N2CCOCC2)cc1 | i | i | i | i | i | nt | nt | nt | nt
CCOCCCNC(=O)C1(O)c2ccccc2NC(=O)N1c1ccc(Cl)cc1 (stereo not given) | i | i | i | i | i | i | nt | nt | nt
O=C(NCCCCc1ccccc1)c1ccccc1F | i | i | 54.1 | i | i | i | 62.5 | 53.1 | i
CCOc1ccc(C(=O)c2cc([N+](=O)[O-])ccc2Cl)cc1 | i | i | 67.1 | i | i | i | 67.2 | 72.3 | 69.2
Cc1ccc(Nc2nc(N)c3ccccc3n2)cc1Cl | i | i | 54.6 | i | i | i | 64.6 | i | i
Cc1ccccc1CC1(CO)CCCN(C(=O)CCCN2CCCCC2=O)C1 (stereo not given) | i | i | i | i | i | nt | nt | nt | nt
COc1ccc(-c2cc3nc4ccccc4n3c(N)c2C#N)cc1 | i | i | 68.3 | i | i | i | i | i | i
Cc1ccc(OCC(=O)Nc2ccc(CN3CCCCC3)cc2)c(C)c1 | i | i | i | i | i | i | nt | nt | nt
N#Cc1cc(N2CCCCC2)c([N+](=O)[O-])cc1C#N | i | i | i | i | i | i | nt | nt | nt
O=C(CCNS(=O)(=O)c1ccc(Br)s1)NC1CCCC1 | i | i | i | i | i | nt | nt | nt | nt
C=CCc1ccc(OCCn2nnc3ccccc32)c(OC)c1 | i | i | 53.1 | i | i | i | 63.2 | 50.2 | i
COc1ccc(C(=O)OCC(=O)NCCc2ccc(F)cc2)cc1S(=O)(=O)N1CCOCC1 | i | nt | i | i | i | i | nt | nt | nt
Cc1ccccc1-c1ccc(Nc2ccc(N3CCOCC3)cc2)nn1 | i | i | 63.7 | i | i | i | 73.7 | 59.5 | 61.5
CCCCCOc1ccc(CSc2n[nH]c(C)n2)cc1 | i | i | 63.8 | i | i | i | 75.3 | 70.2 | 81.6
c1ccc(N2CC3CCc4ccccc4C3=N2)cc1 (stereo not given) | i | i | i | i | i | i | nt | nt | nt
